# Source: PubChem BioAssay (NCI)
# About 79,000 compounds went through this panel and 15% of them were active in at least one assay; those are over-represented in the sample as a whole. Values without a mark were called inactive. Calls of active or inactive are those of the source. Cut-off read from the data, not from the text of the source: active = growth inhibition above about 70%; inactive = the rest.
# Experiment: NCI Yeast Anticancer Drug Screen. Data for the sgs1 strain (AID 173);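 note: 0% = growth of vehicle-only control cultures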
# Conditions: S. cerevisiae sgs1 mutant, at 11.0 µM, active compounds read high
# Outline: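 Strain with an altered DNA repair or cell cycle pathway exposed to compound. Growth then measured. Value = inhibition versus vehicle control.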
row,Structure (SMILES),growth inhibition
1,O=CC=C(c1ccccc1)c1ccccc1,11%
2,FC(F)(F)c1nc2nc(Cl)c(Cl)nc2n1CCCN1CCOCC1,30%
3,N#CSc1ccc(S(N)(=O)=O)cc1,-21%
4,O=C(NC(Nc1ccc(F)c(Cl)c1)(C(F)(F)F)C(F)(F)F)C(C(F)(F)F)C(F)(F)F,42%
5,O=C(/C=C\c1ccc(Cl)cc1Cl)c1cccs1,12%
6,O=C(NCCCCNCCCNC(=O)c1cc(-c2ccccc2)nc2ccccc12)c1cc(-c2ccccc2)nc2ccccc12,1%
7,NC(=NCc1ccccc1)N/N=C\c1ccnc2ccccc12,1%
8,COc1cc(C2C3=C(COC3=O)Oc3cc4c(cc32)OCO4)ccc1O (stereo not drawn),-6%
9,C#CCCCc1ccccc1,-56%
10,CCc1ccc(NS(=O)(=O)c2ccccc2)c([N+](=O)[O-])c1,15%
11,COc1ccc(C2c3cc4c(cc3OC(C)(O)C2C)OCO4)c(OC)c1 (stereo not drawn),4%
12,COC(=O)c1ccc(CCC2=CC(=O)C(Br)=CC2=O)cc1,34%
13,NNC(=O)CCc1ccc2ccc3ccccc3c2c1,17%
14,Cn1c2ccccc2c(=O)c2cc(NC(=O)CCCCC(=O)Nc3ccc4c(c3)c(=O)c3ccccc3n4C)ccc21,-6%
15,CC(CC(C)(C)[N+](C)(C)C)[N+](C)(C)C (stereo not drawn),1%
16,CC1CCN(CCC(=O)c2ccc(Cl)cc2)CC1,45%
17,CCCCCCCCCCCCCCC(C(=O)[O-])[n+]1ccccc1 (stereo not drawn),-2%

row,Structure (SMILES),growth inhibition
1,CNC1C(OC2C(OC3C(O)C(O)C(N=C(N)N)C(O)C3N=C(N)N)OC(C)C2(O)CO)OC(CO)C(O)C1O (stereo not drawn),2%
2,O=C(O)c1ccccc1-c1ccccc1C(=O)Nc1ccc2c(c1)Cc1ccccc1-2,17%
3,O=[N+]([O-])c1cccc2nc3ccccc3c(NCCCN3CCOCC3)c12,96% (active)
4,C=CC(C)(O)CCC1C(=C)C(O)CC2C(C)(C)CCCC12C (stereo not drawn),20%
5,CN1c2ccc(Cl)cc2C(=O)NC1c1ccc([N+](=O)[O-])s1 (stereo not drawn),58%
6,[O-][n+]1c2ccc(O)cc2nc2ccc(Br)cc21,28%
7,O=C1c2ccccc2-c2nc3ccccc3nc21,-57%
8,CCCCN1C(=O)N(c2ccc(OCC)cc2)C2N(CCCC)C1C(C)(C)C2(C)C (stereo not drawn),20%
9,COc1cc2c(cc1[N+](=O)[O-])C(=O)C(Br)(Br)CCC2,83% (active)
10,O=C1OC(CCl)CN1/N=C/c1ccc([N+](=O)[O-])o1 (stereo not drawn),49%
11,CN(C)CCOc1ccc2c(c1)C/C(=C/c1ncc([N+](=O)[O-])n1C)C2=O,65%
12,CCCCCCCCCCCCCCCCCCN(C)CC(COP(=O)([O-])OCC[N+](C)(C)C)OC (stereo not drawn),97% (active)
13,CC(C)c1ccccc1NC(=O)/C(Cl)=C(\Cl)C(=O)O,5%
14,O=[N+]([O-])C(=C(Sc1ccccc1)Sc1ccccc1)C(Cl)=C(Cl)Cl,58%
15,C(=C\c1ccccc1)/COc1ccccc1C(N1CCOCC1)n1nc2ccccc2n1 (stereo not drawn),54%
16,O=C1C(Nc2ccccc2)=C(Oc2ccccc2)C(=O)c2ccccc21,3%
17,CCN(CC)CCN1C(=O)c2cccc3cc(OC)cc(c23)C1=O,42%

# Same assay, conditions: S. cerevisiae sgs1 mutant, at 33.0 µM, active compounds read high
row,Structure (SMILES),growth inhibition
1,O=CC=C(c1ccccc1)c1ccccc1,43%
2,FC(F)(F)c1nc2nc(Cl)c(Cl)nc2n1CCCN1CCOCC1,50%
3,N#CSc1ccc(S(N)(=O)=O)cc1,9%
4,O=C(NC(Nc1ccc(F)c(Cl)c1)(C(F)(F)F)C(F)(F)F)C(C(F)(F)F)C(F)(F)F,93% (active)
5,O=C(/C=C\c1ccc(Cl)cc1Cl)c1cccs1,33%
6,O=C(NCCCCNCCCNC(=O)c1cc(-c2ccccc2)nc2ccccc12)c1cc(-c2ccccc2)nc2ccccc12,33%
7,NC(=NCc1ccccc1)N/N=C\c1ccnc2ccccc12,13%
8,COc1cc(C2C3=C(COC3=O)Oc3cc4c(cc32)OCO4)ccc1O (stereo not drawn),14%
9,C#CCCCc1ccccc1,-12%
10,CCc1ccc(NS(=O)(=O)c2ccccc2)c([N+](=O)[O-])c1,44%
11,COc1ccc(C2c3cc4c(cc3OC(C)(O)C2C)OCO4)c(OC)c1 (stereo not drawn),18%
12,COC(=O)c1ccc(CCC2=CC(=O)C(Br)=CC2=O)cc1,35%
13,NNC(=O)CCc1ccc2ccc3ccccc3c2c1,22%
14,Cn1c2ccccc2c(=O)c2cc(NC(=O)CCCCC(=O)Nc3ccc4c(c3)c(=O)c3ccccc3n4C)ccc21,4%
15,CC(CC(C)(C)[N+](C)(C)C)[N+](C)(C)C (stereo not drawn),4%
16,CC1CCN(CCC(=O)c2ccc(Cl)cc2)CC1,62%
17,CCCCCCCCCCCCCCC(C(=O)[O-])[n+]1ccccc1 (stereo not drawn),13%

row,Structure (SMILES),growth inhibition
1,CNC1C(OC2C(OC3C(O)C(O)C(N=C(N)N)C(O)C3N=C(N)N)OC(C)C2(O)CO)OC(CO)C(O)C1O (stereo not drawn),35%
2,O=C(O)c1ccccc1-c1ccccc1C(=O)Nc1ccc2c(c1)Cc1ccccc1-2,59%
3,O=[N+]([O-])c1cccc2nc3ccccc3c(NCCCN3CCOCC3)c12,97% (active)
4,C=CC(C)(O)CCC1C(=C)C(O)CC2C(C)(C)CCCC12C (stereo not drawn),53%
5,CN1c2ccc(Cl)cc2C(=O)NC1c1ccc([N+](=O)[O-])s1 (stereo not drawn),95% (active)
6,[O-][n+]1c2ccc(O)cc2nc2ccc(Br)cc21,74% (active)
7,O=C1c2ccccc2-c2nc3ccccc3nc21,-19%
8,CCCCN1C(=O)N(c2ccc(OCC)cc2)C2N(CCCC)C1C(C)(C)C2(C)C (stereo not drawn),57%
9,COc1cc2c(cc1[N+](=O)[O-])C(=O)C(Br)(Br)CCC2,99% (active)
10,O=C1OC(CCl)CN1/N=C/c1ccc([N+](=O)[O-])o1 (stereo not drawn),83% (active)
11,CN(C)CCOc1ccc2c(c1)C/C(=C/c1ncc([N+](=O)[O-])n1C)C2=O,70% (active)
12,CCCCCCCCCCCCCCCCCCN(C)CC(COP(=O)([O-])OCC[N+](C)(C)C)OC (stereo not drawn),99% (active)
13,CC(C)c1ccccc1NC(=O)/C(Cl)=C(\Cl)C(=O)O,12%
14,O=[N+]([O-])C(=C(Sc1ccccc1)Sc1ccccc1)C(Cl)=C(Cl)Cl,76% (active)
15,C(=C\c1ccccc1)/COc1ccccc1C(N1CCOCC1)n1nc2ccccc2n1 (stereo not drawn),96% (active)
16,O=C1C(Nc2ccccc2)=C(Oc2ccccc2)C(=O)c2ccccc21,15%
17,CCN(CC)CCN1C(=O)c2cccc3cc(OC)cc(c23)C1=O,36%
